We go through nine compounds from PubChem BioAssay.

A short description of assay [1]: polyglutamine-triggered caspase-3 activation inhibitors, cell-based (AID 1583). The following applies: polyglutamine-induced caspase-3 activation, cell assay; stronger effect = higher value;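 tested at 10 µM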.
Assay [2] is described as follows: suppressors of polyQ aggregation in yeast, 75Q-TubU reporter (AID 1593). The following applies: Yeast 75Q polyglutamine aggregation reporter.
The nature of assay [3]: rescue of polyQ-huntingtin neuronal dysfunction in worms, whole organism, C. elegans mechanosensory neurons, N-terminal huntingtin (AID 1599). The following applies: touch response, stronger effect = higher value.
The nature of assay [4]: inhibitors of mitochondrial cytochrome c release, biochemical, purified mitochondria (AID 1603).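 Also: mouse liver mitochondria challenged with calcium chloride; signal normalized to the plate average as 100%.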 The following applies: stronger effect = lower value.
A short description of assay [5]: inhibitors of polyQ protein aggregation (AID 1604). The following applies: polyglutamine-induced protein aggregation inhibition assay; stronger effect = higher value; tested at 2.5 µM.
Assay [6] is described as follows: enhancers of glutamate uptake in motor neurons, MN-1 cell line (AID 1612).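 Also: tested at 1 µM final; 0% = mean of DMSO vehicle wells on each plate; positive means more glutamate uptake than control and negative means less.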 The following applies: MN-1 motor neuron cells, stronger effect = higher value.
A short description of assay [7]: reducers of polyQ inclusions in PC12 cells, cell-based, NGF-treated PC12, GFPQ80 (AID 1614).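 Also: lower means fewer inclusions and 0 means no inclusions at all.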 The following applies: PC12 NGF-treated GFP-polyQ80 inclusion reduction.
Assay [8] in a line: suppressors of polyglutamine aggregation in yeast, 75Q-TubH (AID 1616). The following applies: S. cerevisiae 75Q-TubH polyglutamine aggregation suppression; stronger effect = higher value.
Assay [9] can be described thus: growth inhibition of DIPG glioma cells, dose response, cell-based, JHH-DIPG-1, MIPE4.0, CellTiter-Glo, qHTS (AID 1347062; cut-off not given, nearly all actives have AC50 up to about 27 µM;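 as to AC50: cells exposed to compound for two days before readout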). The following applies: JHH-DIPG-1 viability, CellTiter-Glo ATP luminescence.
The nature of assay [10]: SU-DIPG-VI glioma cell viability, MIPE4.0 library, CellTiter-Glo luminescence, qHTS (AID 1347066).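 Also: cells exposed to compound for 48 hours before readout.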 The following applies: CellTiter-Glo ATP luminescence.
Assay [11] can be described thus: SU-DIPG-XXV glioma cell viability, MIPE5.0 library, qHTS (AID 1347068; cut-off not given, nearly all actives have IC50 up to about 30 µM;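 as to IC50: cells exposed to compound for 48 hours before viability readout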).
A short description of assay [12]: growth inhibition of DIPG glioma cells, dose response, cell-based, SU-DIPG-IV, MIPE4.0, CellTiter-Glo, qHTS (AID 1347063).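 Also: compound exposure lasted 48 hours before the viability readout.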 The following applies: SU-DIPG-IV viability, CellTiter-Glo ATP luminescence.
Assay [13] can be described thus: viability loss in pontine glioma line – cell-based, SU-DIPG-XXV, MIPE5.0, CellTiter-Glo, qHTS, dose response (AID 1347065; cut-off not given, nearly all actives have AC50 up to about 26 µM;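 also: cells exposed to compound for 48 hours before ATP readout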). The following applies: CellTiter-Glo ATP luminescence.
The nature of assay [14]: JHH-DIPG-1 glioma cell viability, MIPE5.0 library, CellTiter-Glo luminescence, qHTS (AID 1347067; cut-off not given, nearly all actives have AC50 up to about 26 µM;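 also: cells exposed to compound for 48 hours before readout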). The following applies: JHH-DIPG-1 glioma viability, CellTiter-Glo ATP luminescence.
Assay [15] is described as follows: modifiers of HSF1 nuclear foci, imaging, Selleck Cancer Library (AID 1347162; in the data active = plate-normalised HSF1 focus index below about 0.46). The following applies: human cells, at 10 µM; SSMD: measured here: HSF1 foci SSMD mean; cell count: measured here: cell number; plate-normalised HSF1 focus index: stronger effect = lower value.
Assay [16] is described as follows: sensitizers of A549 cells to miR-34 induction, primary screen, imaging, A549 dox-inducible miR-34, nuclei and caspase counts (AID 1347080;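 active = compounds whose cell count with miR-34 switched on is under 0.7 times the count with it off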). The following applies: A549 miR-34 inducible, Hoechst nuclei count, 48 h.
The nature of assay [17]: phospholipid biosynthesis inhibitors in animal cells, primary screen, cell-based, LOPAC library, screen 4 (AID 1347384; call rule not given here). The following applies: phospholipid biosynthesis inhibition screen, at 10 µM.
Assay [18] is described as follows: survival rescue of mitochondrial mutant cells in low glucose, primary screen, MELAS cybrids, Rieske KO mouse fibroblasts, CellTiter-Glo (AID 1508586;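 active = mean z-score across replicates of 1.96 or higher in either the MELAS or the Rieske mutant cell line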;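 also: z relative to plate mean and SD of compound and empty wells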).
Assay [19] is described as follows: viability rescue of complex I mutant cybrids, primary screen, cell-based, galactose medium, ATP luminescence (AID 1645843;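 active = z-score of at least 1.8 in each of two replicates, scored against plate mean and spread of sample wells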;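 also: positive z means more ATP and so rescue of galactose-driven cybrid death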). The following applies: complex I mutant cybrid cells, 72 h, stronger effect = higher value.
A short description of assay [20]: growth inhibition of DIPG glioma cells, dose response, cell-based, SU-DIPG-XIII, MIPE5.0, CellTiter-Glo, qHTS (AID 1347064; cut-off not given, nearly all actives have AC50 up to about 23 µM). The following applies: SU-DIPG-XIII viability, CellTiter-Glo ATP luminescence.
Assay [21] is described as follows: circadian clock period modulators, cell-based, LOPAC library, luminescence reporter (AID 2774; call rule not given here;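 also: values are relative to mean of DMSO wells on each plate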). The following applies: circadian reporter cells, at 7 µM, actives lie on both sides.
Assay [22] relates to Hepatitis C virus NS3 helicase. As to the kind of experiment: HCV NS3 helicase inhibitors, primary screen, biochemical, fluorescence polarization, LOPAC1280 library (AID 687035; in the data active = inhibition above about 37%). The following applies: Purified HCV NS3 helicase, Cy5-dT15 ssDNA binding fluorescence polarization; stronger effect = higher value; concentration not given here.
Assay [23] is described as follows: Cy5 fluorescence quenching or enhancement artefacts, artefact control for HCV NS3 helicase inhibitor project, biochemical, LOPAC1280 (AID 687037; call rule not given here). The following applies: Cy5-DNA-NS3h complex fluorescence interference counterscreen.
Assay [24] can be described thus: inhibitors of Cryptococcus chitosan production, flow cytometry, Cibacron Brilliant Red staining (AID 1347148; call rule not given here;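 also: compound exposure lasted three days at 37 degrees C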). The following applies: Cryptococcus neoformans chitosan, stronger effect = lower value; at 10 µM unless noted.
Where [25] appears, read: stronger effect = lower value, cell number ratio, induced over uninduced.
[26] abbreviates: measured here: relative caspase fold change +Dox/-Dox.
The mark [27] stands for this setting: measured here: total cells with miR-34 induction, stronger effect = lower value.
Setting [28] is: measured here: total cells without miR-34 induction.
Where [29] appears, read: MELAS cybrid survival, CellTiter-Glo 48 h, stronger effect = higher value.
[30] abbreviates: Rieske KO mouse fibroblast survival, CellTiter-Glo 72 h.

The structures appear in SMILES notation. Where “and” joins values, the source holds several entries; their conditions need not be identical. Equal entries are not always repeated. Results filed as inconclusive are left out. For part of these data: Results with a measured potency or affinity are listed apart. Calls of active or inactive are those of the source. Unless noted, the limit is not given here; nearly all actives have AC50 up to about 30 µM.

For the compound `COc1ccc2c(c1OC)C(=O)OC2[C@H]1c2c(cc3c(c2OC)OCO3)CCN1C` (some centres not stated), in assay [1], the inhibition is -3.24%. The compound also came in with a score in assay [2] of 1.28. Also, the rescue above control in assay [3] is -2.5. The cytochrome c release ratio in [4] was determined as 0.93. In addition, in [5], the inhibition of aggregation is 66.2%. In addition, the glutamate uptake change in assay [6] was -10.2%. For the same compound, in assay [7], the inclusion score amounted to 2. The compound also came in with an aggregation suppression score in assay [8] of 1.38. The concentration at half-maximal activity (AC50) in assay [9] is 1.87 µM (active).
With `COCCOC(=O)C1=C(C)NC2=C(C(=O)CC(c3ccccc3OC)C2)C1c1cccc(O)c1` (configuration not stated), the outcome in assay [9], in assay [10] and in assay [11] was inactive.
As to `Cc1c(C(=O)Nc2ccc(N3C[C@@H](C)O[C@@H](C)C3)nc2)cccc1-c1ccc(OC(F)(F)F)cc1`, the AC50 in assay [12] was 20.9 µM (active); in assay [13] it was 20.9 µM (active); in assay [14] it was 23.5 µM (active). For the same compound, in assay [15], the SSMD was -6.97. In assay [15], the cell count came to 6140. Also, the plate-normalised HSF1 focus index in assay [15] was 0.637 (inactive).
Take `Cc1cc(Cl)ccc1OCCCC(=O)NO`: the compound was called inactive in assay [9], in [11] and in [17]. The fold change in assay [16] (setting [25]) is 0.893 (inactive) and 0.9 (inactive); in assay [16] (setting [26]), 2.21 and 0.917. The cell count is 6940 and 6970 in [16] (setting [27]); 7770 and 7740 in [16] (setting [28]). For the same compound, the z-score in assay [18] (setting [29]) is -0.389 (inactive); in assay [18] (setting [30]) it was 0.796; in assay [19], 0.555 (inactive).
Consider `COc1ccc(CCC(=O)Nc2nc3ccc(Cl)cc3s2)cc1OC`, for which the call in assay [9], in [14] and in assay [11] was inactive. The results for the fold change in assay [16] (setting [25]) and in [16] (setting [26]) were 0.879 (inactive) and 0.345, respectively. For the same compound, the cell count in assay [16] (setting [27]) is 7570; in assay [16] (setting [28]) it was 8610. Besides, the z-score was 1.34 (inactive) in [18] (setting [29]) and -0.214 in assay [18] (setting [30]).
Take `C[C@@H](N)c1ccc(C(=O)Nc2ccnc3[nH]ccc23)cc1`: the concentration at half-maximal activity (AC50) in [12] was 0.418 µM (active). Also, the compound was classed as inactive in assay [10]. Also, the IC50 in assay [11] is 18.6 µM (active).
With `CNC(=O)[C@H](CC1=CN=C2C=CCC=C12)NC(=O)[C@@H](CC(=O)NO)CC(C)C`, the values for the half-maximal activity concentration (AC50) in assay [12] and in assay [10] were 0.0372 µM (active) and 0.0332 µM (active), respectively.
For the compound `C[C@@H]1CCNC(=O)c2cc3ccc(C(=O)Nc4nc5ccccc5n4CCCN(C)C)cc3n21`, the compound was classed as inactive in assay [20].
Turning to `Cc1ccc(S(=O)(=O)N[C@@H](Cc2ccccc2)C(=O)CCl)cc1`, the period change in assay [21] was -0.14 h (inactive). Besides, the inhibition in assay [22] was -4% (inactive). Besides, the fluorescence ratio (interference) in [23] was 1 (inactive). Besides, the half-maximal activity concentration (AC50) in [12] was 18.7 µM (active); in [13], 18.6 µM (active); in [10] it was 20.9 µM (active); in assay [14], 23.5 µM (active). The fold change is 1.17 (inactive) and 1.22 (inactive) in [16] (setting [25]); 0.738 and 0.849 in assay [16] (setting [26]). Besides, the cell count in assay [16] (setting [27]) was 1870 and 962; in assay [16] (setting [28]), 1600 and 786. Also, the fold fluorescence in assay [24] was 6.27 [at 142.1 µM] (inactive). Also, in assay [17], the outcome was inactive. For the same compound, the z-score in assay [19] is -1.34 (inactive).
